Values joined by “and” are separate entries in the source; they are usually repeats but may differ in a detail not shown here. Equal entries are not always repeated. The whole screen tested about 16,000 compounds, of which about 5,700 (36%) were called active. Inconclusive results (about 24%) are left out. Calls come from the whole dose curve; as a rule, active = well fitted curve in the direction sought with a large enough effect; inconclusive = small, poorly fitted or top-dose-only effect, or effect the other way; inactive = no such curve, though single readings can be large or run the other way. Some of the results follow. Square brackets hold non-standard residues; d marks the D form. Peptide text beside a SMILES is read from it.
These compounds were tested against Cytochrome P450 1A2 (Homo sapiens) (UniProt P05177) (assay: Cytochrome panel assay with activity outcomes). Conditions: recombinant CYP, pro-luciferin dealkylation, luminescence, p450-cyp1a2; series mostly up to 57.1 µM; activity, negative = inhibition: at the top concentration.
Chain of Cytochrome P450 1A2 (Homo sapiens) (P05177 whole entry, looked up): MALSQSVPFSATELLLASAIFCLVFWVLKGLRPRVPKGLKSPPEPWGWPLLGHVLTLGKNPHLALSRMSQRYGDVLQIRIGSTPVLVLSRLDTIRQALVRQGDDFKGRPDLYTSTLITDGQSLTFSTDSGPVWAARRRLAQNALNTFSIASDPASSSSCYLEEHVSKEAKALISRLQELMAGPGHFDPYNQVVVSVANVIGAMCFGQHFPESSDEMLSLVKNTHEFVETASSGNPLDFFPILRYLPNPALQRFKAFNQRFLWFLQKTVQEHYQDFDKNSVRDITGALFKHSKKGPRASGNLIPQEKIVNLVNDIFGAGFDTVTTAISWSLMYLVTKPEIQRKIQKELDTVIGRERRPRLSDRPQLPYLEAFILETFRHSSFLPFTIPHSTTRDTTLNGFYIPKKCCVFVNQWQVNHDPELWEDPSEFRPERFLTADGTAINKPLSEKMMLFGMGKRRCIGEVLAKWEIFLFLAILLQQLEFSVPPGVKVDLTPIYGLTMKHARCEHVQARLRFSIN
% is set by controls: 0 for no effect and ±100 for the full control effect.

activity, negative = inhibition, inactive:
O=C(O)[C@@H](O)c1ccc(F)cc1 -12.3% [at 11.4 µM], CCOC(=O)C(=CNc1cccc(C)c1C)C(=O)OCC -19.1%, Cc1ccc(S(=O)(=O)NCC2CCC(C(=O)O)CC2)cc1 (centres undefined) 0.756%, COC(=O)[C@@]1(Cc2ccc(OC)cc2)[C@H]2c3cc(C(=O)N4CCCC4)n(Cc4cc(F)cc5c4OCOC5)c3C[C@H]2CN1C(=O)c1ccccc1 -16.7%, CO[C@H]1COC(=O)[C@H]2CCCN2C(=O)C/C=C\[C@@H](C)[C@H](OC)COC(=O)C/C=C\[C@@H]1C 1.68% [at 11.4 µM], Cn1c(=O)c2[nH]c(CCCCc3nc4c([nH]3)c(=O)n(C)c(=S)n4C)nc2n(C)c1=S -13.8% [at 2.29 µM], CN[C@@H](c1ccncc1)[C@@H](NC)c1ccncc1 -13.3% [at 11.4 µM], CCOC(=O)CCN1C(=O)[C@H]2[C@H]3[C@H](O)[C@H](O)C/C(=N/OC[C@@H](O)COCc4ccco4)[C@H]3CC[C@@H]2C1=O -1.05% [at 11.4 µM], CN(CC(=O)O/N=C(\N)c1ccccn1)S(=O)(=O)c1ccccc1 -9.06%, Cn1c(CCN2CCCCC2)nc2cc([N+](=O)[O-])ccc21 -14.1%, CC1CC(=O)c2cnc(N)nc2C1 (centres undefined) -10.4%, O=[N+]([O-])C(/C=C(\Cl)[N+](=O)[O-])=C1N(Cc2ccc(Cl)nc2)CCN1Cc1ccc(Cl)nc1 -20%, CCOC(=O)C1CCN(C(=O)C2CCN(c3nc4ccc(OC)cc4s3)CC2)CC1 -20.4%, COc1ccccc1CN1CCC2(CC1)CCN(S(=O)(=O)c1ccccc1)CC2 -1.13%, Cc1ccccc1OCC(O)Cn1c(NCc2ccccc2)nc2c1c(=O)[nH]c(=O)n2C (centres undefined) -29.3%, Cn1cc(/C=C2/SC(=O)N(CC(=O)Nc3ccc4c(c3)OCO4)C2=O)c2ccccc21 -19.1%, O=C1C(C2=NC(C(=O)O)C3C(=O)N(c4ccc(Cl)cc4)C(=O)C23)=C(O)c2ccccc21 (centres undefined) -5.96%, CCc1cccc2c3c([nH]c12)[C@@](CC)(CC(=O)O)OCC3 -10.3% [at 25.6 µM], Cc1cc(N)c2ccccc2[n+]1CCCCCCCCCCCCCC[n+]1c(C)cc(N)c2ccccc21 -8.19%, O=C1C2ON(c3ccccc3)C(c3ccncc3)C2C(=O)N1c1ccccc1 (centres undefined) -24.3%, Cc1cccc(C)c1NC(=O)C(c1ccccc1)N1CCC1=O (centres undefined) -1.16%, O=C1Nc2ccccc2C(O)(C(=O)NCc2ccc3c(c2)OCO3)N1c1ccc(Cl)c(Cl)c1 (centres undefined) 25%, CSCC[C@H](C=O)NC(=O)[C@H](CC(C)C)NC(=O)[C@H](CC(C)C)NC(C)=O (Ac-Leu-Leu-[dM]-aldehyde) -11.3%, CCCCOC(=O)C1=C(C)Nc2ncnn2C1c1cc(OC)ccc1OC (centres undefined) -24.5%, NS(=O)(=O)c1ccc(NCc2nc3ccccc3[nH]2)cc1 -18.8% [at 2.29 µM], CCCCC[C@H](CC(=O)NO)C(=O)N[C@@H](C(=O)N1CCC[C@H]1CO)C(C)C -5.78%, COc1ccc(-c2nc3cnc(N4CCN(C)CC4)nc3n(CCc3ccccc3)c2=O)cc1 -5.93%, CCCc1nnc(SCC(=O)N2CCCCC2)n1CC1CCCO1 (centres undefined) 0.426%, O=C(O)C[C@H](Cc1ccc2c(c1)OCO2)C(=O)O -20% [at 11.4 µM], C[N+](C)(C)CC(=O)O -10.1%, CCOc1ccc(CC(=O)Nc2sc(Cc3ccccc3)c(C)c2C(N)=O)cc1OCC -26.8%, CC(=O)OCC(=O)[C@]12OC(C)(C)O[C@@H]1C[C@H]1[C@H]3CC=C4C[C@@H](O)CC[C@]4(C)[C@H]3CC[C@]12C 4.12% [at 11.4 µM], O=C(c1ccco1)N1CCN(C(=O)C2(S(=O)(=O)c3ccc(Cl)cc3)CC2)CC1 -22%, Fc1cccc(F)c1C(Nc1nncs1)Nc1nncs1 12.3% [at 2.29 µM], CCCOc1ccc(/C=C/C(=O)Nc2ccc([N+](=O)[O-])cc2C)cc1OC -5.77%, COc1ccc(NC(=O)CCNS(=O)(=O)c2ccc3c(c2)c(=O)n(C)c(=O)n3C)cc1 7.33%, O=C(NCCCN1CCCCCC1)C1CC(=O)N(CCc2ccccc2)C1 (centres undefined) -4.71%, O=C(N/N=C/c1cccc(C(F)(F)F)c1)C1CCN(c2ncc(C(F)(F)F)cc2Cl)CC1 -12.3%, COC(=O)CC[C@@H](C)[C@H]1CC[C@H]2[C@H]3CC[C@H]4C[C@@H]5CC[C@@]4(C)C3(O5)[C@@H](Br)[C@@H](Br)[C@@]12C -8.93% [at 11.4 µM], CCOC(=O)Oc1c(OC)cc(C(=O)O[C@H]2C[C@H]3CN4CCc5c([nH]c6cc(OC)ccc56)[C@@H]4C[C@H]3[C@@H](C(=O)OC)[C@@H]2OC)cc1OC -4.49% [at 25.6 µM], NN(CC(=O)O)CC(=O)O 1.78% [at 11.4 µM], NC(=O)C[C@H](N)C(N)=O -6.74% [at 11.4 µM], C#CCCCO/N=C1/C[C@@H](O)[C@@H](O)[C@@H]2[C@H]3C(=O)N(c4ccc(F)cc4F)C(=O)[C@@H]3CC[C@@H]12 5.29% [at 11.4 µM], COCCCn1nnnc1SCC(=O)N1CCCC1 -21.8%, C=CC[C@@H]1C=C[C@H](O/N=C\[C@@H](C)[C@H](OCc2ccccc2)C(C)C)[C@H](CO)O1 9.01% [at 11.4 µM], O=C(Nc1nnc(COc2ccc(Cl)cc2)s1)c1ccc([N+](=O)[O-])cc1 8.11%, CCOC(=O)CCc1c(C)nc2ncnn2c1C -15.3%, CC(C)CN(CC(C)C)C1=N/C(=C\c2ccco2)C(=O)N1c1ccccc1 -23.4%, CC(C)(C)c1ccc(OC(=O)Nc2ccc(O)c(C(=O)O)c2)cc1 6.5% [at 2.29 µM], CCCCOc1ccc(CN2CCC(O)CC2)cc1 10.8%, CCCn1nc2cc(C(=O)NC3CCCc4ccccc43)ccc2c1OCC (centres undefined) -25.1%, CC(C)(C)NC(=O)Cn1cnc([N+](=O)[O-])n1 18.8%, O=C(c1ccccc1)c1nc2ccccc2n(CCCn2c(=O)c(C(=O)c3ccccc3)nc3ccccc32)c1=O -29.7%, CC(C)NC(=O)N1CC2(CCN(C(=O)c3ccncc3)CC2)C1 -3.34%, O=C(Nc1ccccc1[N+](=O)[O-])C1C(c2ccccc2)=C1c1ccccc1 -16.5%

AC50, active:
CCC(=O)N[C@@H]1CCc2cccc(OC)c2C1 12.6 µM, CSc1nc(Sc2cccc(Cl)c2)c2ccccc2n1 0.355 µM, O=c1c(-c2cc(F)cc(F)c2)nc2cncnc2n1-c1ccccc1 12.6 µM, CCOC(=O)CSc1n[nH]c(NC(=O)c2cccc(C(F)(F)F)c2)n1 3.16 µM, CCOc1ccc(-c2nnc(-c3ccncc3)o2)cc1 2.51 µM, CN(C)c1nc(C#N)nc(N2CCOCC2)n1 1.58 µM, CN1CCN(c2ncnc3ccc(-c4cccc(C#N)c4)cc23)CC1 1.26 µM, c1ccc2c(c1)ncn2-c1ncnc2sc3c(c12)CCCC3 5.62 µM, CCOc1c2ccc(C(=O)NCc3ccc(OC(F)(F)F)cc3)cc2nn1C 2.82 µM, COc1ncc2ncc(=O)n(Cc3ccc(F)cc3)c2n1 12.6 µM, Cc1sc(NC(=O)c2ccccc2)c(C(=O)NCCN(C)C)c1C 11.2 µM, CN(C)c1ncc2nc(CCc3ccccc3)c(=O)n(-c3ccccc3)c2n1 0.794 µM, COc1ccc(CSc2nnnn2C)cc1[N+](=O)[O-] 14.1 µM, N#CCCn1c(=O)c(-c2ccc(Cl)cc2)nc2cnc(N3CCOCC3)nc21 15.8 µM, Cc1cccc(N=C2NN=C(c3ccc4c(c3)OCCO4)CS2)c1 14.1 µM, CC(=O)OCc1nc2ccccc2s1 2.82 µM, COCCn1c(=O)c(-c2ccc(Cl)cc2)nc2cnc(Oc3ccccc3)nc21 0.794 µM, Cc1nc2cc(NC(=O)CSc3nc4c(C)cccc4cc3C#N)ccc2s1 2.82 µM, Cc1noc(C)c1-c1cc(N2CCN(C)CC2)ncn1 10 µM, COc1cccc(C2=NOC(C(=O)Nc3ccc(OC)c(OC)c3)C2)c1 (centres undefined) 10 µM, COCCn1c(=O)c(-c2ccc(Cl)cc2)nc2cnc(OC)nc21 0.398 µM, OCCN(C=NC1=NN(c2cccc(C(F)(F)F)c2)CC1)CCO 2.82 µM, Cc1sc(=NC(=O)c2ccco2)n(C)c1-c1ccc(F)cc1 8.91 µM, CCNc1nc(NCC)nc(N(C)N)n1 0.708 µM, C=CCSc1nc(Oc2ccccc2)c2sccc2n1 2.51 µM, COc1ccc(-n2c(=O)c(-c3ccc(Cl)cc3)nc3cnc(N4CCOCC4)nc32)cc1 15.8 µM, CCCCNCCOCCOc1ccc(C)cc1[N+](=O)[O-] 0.794 µM, COc1cc(/C=N/O)cc(Br)c1OCc1cccc(Cl)c1 0.631 µM, c1ccc(C[n+]2cccc(-c3cc4ccccc4[nH]3)c2)cc1 1.26 µM, Cc1ccccc1C(=O)Nc1cccc(NC(=S)NC(=O)c2cccs2)c1 3.16 µM, CCOCC(=O)Nc1c(C(=O)Nc2ccccc2OC)oc2ccccc12 0.398 µM, c1ccc2nc(C3=NCCN3)cnc2c1 0.398 µM, O=C1CC(c2ccc(F)cc2)Cc2nc(NCC3CCCO3)ncc21 (centres undefined) 22.4 µM, COc1ccccc1-c1nnc(SCc2nc3ccccc3s2)n1C 14.1 µM, COc1ccc(C2CC(=O)c3cnc(Nc4cc(C)cc(C)c4)nc3C2)cc1 (centres undefined) 14.1 µM, CCn1c2ccc(Cl)cc2c2nc3ccccc3nc21 0.501 µM, Cc1ccc([N+](=O)[O-])cc1NC(=S)NC(=O)C(C)(C)C 0.2 µM, FC(F)(F)c1ccccc1-c1cncnc1NCCc1cnc[nH]1 6.31 µM, CCOc1ccc(/C(O)=C2/C(=O)C(=O)N(CCCn3ccnc3)C2c2cccs2)cc1Cl (centres undefined) 15.8 µM, COC(=O)c1c(NC(C)=O)sc(Cc2ccccc2)c1C 1.58 µM, Cc1ccc(C(=O)N2CCN(c3ccc(C(F)(F)F)cn3)CC2)cc1 14.1 µM, Nc1ccccc1C#Cc1ccccc1 501 nM and 1.58 µM, N#C/C(=C\c1ccc(O)c(O)c1)C(=O)NCCCc1ccccc1 12.6 µM, COc1cccc(Cn2c(=O)c(-c3ccc(Cl)cc3)nc3cnc(OC)nc32)c1 3.98 µM, CC(=O)NCCNc1ncnc2ccc(-c3cccc(NS(C)(=O)=O)c3)cc12 15.8 µM, COc1ccc2sc3ccccc3c(=O)c2c1OC 3.55 µM, COc1ccc(CNc2ncncc2-c2ccc3c(c2)OCO3)c(OC)c1 0.501 µM, O=C(Nc1ccccc1C(=O)NCCc1ccccc1)c1ccco1 5.01 µM, Clc1ccc(C(c2nnnn2C2CCCC2)N2CCN(Cc3ccncc3)CC2)cc1 (centres undefined) 10 µM

From PubChem BioAssay AID1851 (National Center for Advancing Translational Sciences (NCATS), 2009)
